Assay results as given in article PMC4336329 (PLoS ONE, 2015).
In all, about 310,000 compounds went through this assay and about 14,000 (4.5%) showed an effect of 50% or more. Effects have a minus sign here. For the sample, strong results were picked, then their nearest neighbours and some compounds at random.

These compounds were tested against human ether-à-go-go-related gene (hERG) potassium channel (human, UniProt Q12809) (assay: primary screen, population patch clamp on CHO cells stably expressing hERG; higher = less effect of the substance).
Chain of human ether-à-go-go-related gene (hERG) potassium channel (Q12809 whole entry, looked up): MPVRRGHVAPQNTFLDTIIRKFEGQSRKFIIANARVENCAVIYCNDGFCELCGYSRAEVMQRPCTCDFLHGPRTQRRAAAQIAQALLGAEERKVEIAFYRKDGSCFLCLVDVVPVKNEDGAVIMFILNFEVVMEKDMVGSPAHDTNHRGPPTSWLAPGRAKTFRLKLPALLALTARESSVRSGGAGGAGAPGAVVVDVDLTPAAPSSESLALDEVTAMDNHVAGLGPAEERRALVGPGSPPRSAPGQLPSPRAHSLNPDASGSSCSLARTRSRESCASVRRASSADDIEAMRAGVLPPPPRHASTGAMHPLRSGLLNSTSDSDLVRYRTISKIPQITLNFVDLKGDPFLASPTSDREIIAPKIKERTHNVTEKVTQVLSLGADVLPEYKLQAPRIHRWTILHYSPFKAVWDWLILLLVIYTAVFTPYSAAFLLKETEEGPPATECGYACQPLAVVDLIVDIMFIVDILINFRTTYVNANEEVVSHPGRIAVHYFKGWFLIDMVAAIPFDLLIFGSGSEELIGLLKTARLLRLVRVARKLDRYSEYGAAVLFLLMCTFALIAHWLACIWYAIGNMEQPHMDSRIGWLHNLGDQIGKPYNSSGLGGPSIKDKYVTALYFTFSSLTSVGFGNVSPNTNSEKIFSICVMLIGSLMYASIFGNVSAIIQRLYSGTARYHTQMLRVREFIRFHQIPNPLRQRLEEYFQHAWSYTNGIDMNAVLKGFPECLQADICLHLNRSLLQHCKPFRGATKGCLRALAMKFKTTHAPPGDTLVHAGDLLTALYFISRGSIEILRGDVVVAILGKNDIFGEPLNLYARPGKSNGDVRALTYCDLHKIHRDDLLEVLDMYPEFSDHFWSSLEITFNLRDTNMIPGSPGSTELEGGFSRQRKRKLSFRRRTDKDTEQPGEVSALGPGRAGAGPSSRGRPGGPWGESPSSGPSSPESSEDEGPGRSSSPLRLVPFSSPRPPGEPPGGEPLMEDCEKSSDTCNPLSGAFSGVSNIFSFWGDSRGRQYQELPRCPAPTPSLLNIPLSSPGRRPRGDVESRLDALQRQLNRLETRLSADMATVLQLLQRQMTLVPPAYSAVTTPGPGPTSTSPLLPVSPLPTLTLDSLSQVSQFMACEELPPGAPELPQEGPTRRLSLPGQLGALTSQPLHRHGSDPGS
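Also: peak tail current of the secondary pulse compared with the same well before compound.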

Row | Compound | hERG current change (%, negative = inhibition) at 10uM [%]
1 | Cn1cnnc1SCC(=O)Nc1cccc(S(=O)(=O)N2CCCCCC2)c1 | -17.4
2 | Cc1ccc(S(=O)(=O)N2CCN(S(C)(=O)=O)C2c2ccccc2)cc1 (stereo not drawn) | -37.2
3 | Cc1cc(Cl)ccc1OCC(O)CNCCc1ccc(S(N)(=O)=O)cc1 (stereo not drawn) | -67.6
4 | Cc1ccc(CN2CCN(CC(=O)N3CCc4ccccc4C3)C2=O)cc1 | -50.8
5 | Nc1ccc2c(c1)COC2=O | 4.55
6 | CCOCCCNC(=O)C(NC(=O)c1cnccn1)c1ccc(C)cc1 (stereo not drawn) | 30.4
7 | Cc1ccc2nc(N3CCC(C(=O)O)CC3)nc(-c3ccccc3)c2c1 | -1.95
8 | O=C(CSc1nnc(-c2ccccc2Br)o1)Nc1cccc2ccccc12 | 5.79
9 | CCc1c(C)c2cc(Cl)c(O)c(CN(CC)CC)c2oc1=O | 0.288
10 | CCN(Cc1ccncc1)Cc1cn[nH]c1-c1ccc(OC)cc1F | -3.13
11 | Cc1ccc(-c2nnc(N3CC(C)OC(C)C3)c3ccccc23)cc1 (stereo not drawn) | -20.6
12 | Cc1cccc(CC2SC(N)=NC2=O)c1.Cl (stereo not drawn) | 19.9
13 | CC(=O)N1CCN(c2ccc(NC(=O)c3cccc(C)c3)cc2)CC1 | 18.5
14 | CCN(c1ccccc1)S(=O)(=O)c1ccc(C(=O)N(CCCN(C)C)c2nc3cc4c(cc3s2)OCO4)cc1.Cl | -57.4
15 | Cc1cc(NC(=O)c2cc([N+](=O)[O-])cc([N+](=O)[O-])c2)n(-c2ccccc2)n1 | 7.63
16 | Cc1cccc(OCC(=O)Nc2ccc3c(c2)nc(CCN2CCCCC2)n3C)c1 | -77.2
17 | O=C(NCC1CCCN(C(=O)CN2CCCCC2)C1)c1ccccc1Cl (stereo not drawn) | 13
18 | O=C(Nc1cccc(Cl)c1)c1ccc(NCCCN2CCOCC2)c([N+](=O)[O-])c1 | -37.9
19 | Nc1ccc(S(=O)(=O)Nc2nc(-c3ccccc3)cc(-c3ccccc3)n2)cc1 | 21.6
20 | CCCOc1cccc(C(=O)NC(=S)Nc2ccc(N3CCN(C)CC3)cc2)c1 | 1.67
21 | Cl.NS(=O)(=O)c1ccc(CCNCc2cccs2)cc1 | 4.04
22 | O=C(NCc1cccnc1)C1CCCN(S(=O)(=O)c2ccc(Br)cc2)C1 (stereo not drawn) | -41.6
23 | O=S(=O)(Nc1ccccc1O)c1cccc2cccnc12 | 8.14
24 | CCCOC(=O)CC1C(=O)NCCN1Cc1ccc(F)cc1 (stereo not drawn) | 3.35
25 | CCN(C(=O)COc1cccnc1[N+](=O)[O-])C1CCS(=O)(=O)C1 (stereo not drawn) | -0.18
26 | CCN1CCCC1CNC(=O)C(=O)Nc1ccc(OC)cc1 (stereo not drawn) | -5.95

Row | Compound | hERG current change (%, negative = inhibition) at 10uM [%]
27 | COc1cccc(OCc2cc(C(=O)N3CCN(C)C(c4ccccc4)C3)no2)c1 (stereo not drawn) | -6.09
28 | COc1ccc(C(C(=O)Nc2ccc(F)cc2)N(C(=O)Cn2nnc3ccccc32)C2CC2)cc1 (stereo not drawn) | -45.6
29 | Cc1ccc(-c2csc(NC(=O)c3ccc(Br)cc3)c2C(=O)O)cc1 | 46.9
30 | CCC(C)(C)C1CCc2c(sc(NC(=O)c3ccoc3C)c2C(N)=O)C1 (stereo not drawn) | 17.8
31 | COc1cc(/C=C(/NC(=O)c2ccccc2)C(=O)N2CCN(C)CC2)c([N+](=O)[O-])cc1OC | 9.52
32 | C/C(CC(=O)Nc1ccc(Cl)c(C(F)(F)F)c1)=N\NC(=O)c1cnccn1 | -25.8
33 | O=C(C1=C[C@H](C2CC2)C[C@H](OCCCCO)O1)N1CCOCC1 | 21.2
34 | CC1CC(C)CN(S(=O)(=O)c2ccc(NC(=S)NC(=O)c3ccccc3)cc2)C1 (stereo not drawn) | 8.01
35 | CC(C)CNC(=O)c1c(N)n(Cc2ccco2)c2nc3ccccc3nc12 | -14.1
36 | CCCC(=O)Nc1cccc(C(=O)Nc2ccccc2OCC)c1 | -14.7
37 | COc1cccc2sc(=NC(=O)CS(=O)(=O)c3ccc(F)cc3)n(C)c12 | -0.213
38 | CCCCNc1nc2ccccc2n1CC(=O)Nc1ccc2c(c1)OCCO2 | -10.2
39 | CCOc1ccc(C(C)=O)cc1CSc1nc(C)cc(C)n1 | -6.21
40 | C/C(=N\NC(=O)CCC(=O)Nc1ccc(C)c(C)c1)C1CC1 | 10.7
41 | CCCCN(CCCNC(=O)c1ccc2nc(N3CCOCC3)sc2c1)Cc1ccccc1 | -62
42 | CCCOc1ccccc1-n1sc2c(c1=S)-c1cc(OC)cc3c1N(C(=O)C3=O)C2(C)C | 18.5
43 | O=C(CNS(=O)(=O)c1ccccc1)NCC(=O)OCc1ccc(C(=O)c2ccccc2)cc1 | -61.6
44 | Cc1sc2nc(SCC(=O)NCc3ccco3)n(-c3ccccc3)c(=O)c2c1C | 8.63
45 | CCN(c1ccccc1)S(=O)(=O)c1cccc(C(=O)NCC2(N(C)C)CCCCC2)c1 | -60.5
46 | NS(=O)(=O)c1ccc(NCc2cc(Cl)ccc2OCc2ccccc2F)cc1 | -2.13
47 | CCC(c1nnnn1Cc1cccs1)N1CCN(C(=O)c2ccco2)CC1 (stereo not drawn) | -36.5
48 | Fc1ccc(NCc2nnc(SCc3nnc(-c4ccccc4)o3)n2Cc2ccccc2)cc1 | -46
49 | Cc1nnc(C)c2c(C)n(Cc3ccc4c(c3)OCO4)c(C)c12 | -71.4
50 | CN(C)c1ccc(/C=C(\NC(=O)c2ccccc2)C(=O)NCCCN2CCOCC2)cc1 | -10.4
51 | CC(C)CN1CCC(=O)N([C@H](CSc2ccc(Br)cc2)Cc2ccccc2)CC1 | -43.2
